Hits are enriched below; roughly 3.8% of the tested compounds scored in any of these assays.
Sfp PPTase inh = Sfp phosphopantetheinyl transferase inhibition; Biochemical Sfp PPTase activity, qHTS; Potency, µM, hits mostly inhibitors; hit rate 3.5% among 310,000; AID 1490;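 also: the enzyme is Sfp with the accession as filed and its product quenches rhodamine fluorescence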
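After 15 min at room temperature with compound, 15 nM Sfp received 5 uM rhodamine-CoA plus 12.5 uM BHQ-2-ybbR (50 mM Hepes pH 7.6, 10 mM MgCl2). Rate came from the fluorescence difference over 30 min, ex 525/em 598 nm.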
GCN5L2 inh = blocks human GCN5L2 histone acetyltransferase | Q92830 | GCN5L2 HAT assay, ThioGlo1 CoA-SH fluorescence | Potency, µM (top dose mostly 58.9 µM), usual class: inhibitors | hit rate 0.21% among 390,000 | AID 504327
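Enzyme at 20nM final was mixed with library compounds for 15 min at room temperature. Peptide H3(1-25) at 75uM, acetyl-CoA at 70uM and ThioGlo1 at 50uM were then added. Plates were read immediately and after 20 min (Ex340nm/Em540nm).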
TrxR1 substrate = rat thioredoxin reductase 1 substrate activity | hit rate 0.01% among 390,000 | Potency, µM (series often up to 114 µM) | AID 588456 | O89049 | purified TrxR1 substrate turnover, NADPH consumption readout; also: nearly all actives have a fitted effect of over 50% in size
Target sequence (O89049 whole entry, looked up): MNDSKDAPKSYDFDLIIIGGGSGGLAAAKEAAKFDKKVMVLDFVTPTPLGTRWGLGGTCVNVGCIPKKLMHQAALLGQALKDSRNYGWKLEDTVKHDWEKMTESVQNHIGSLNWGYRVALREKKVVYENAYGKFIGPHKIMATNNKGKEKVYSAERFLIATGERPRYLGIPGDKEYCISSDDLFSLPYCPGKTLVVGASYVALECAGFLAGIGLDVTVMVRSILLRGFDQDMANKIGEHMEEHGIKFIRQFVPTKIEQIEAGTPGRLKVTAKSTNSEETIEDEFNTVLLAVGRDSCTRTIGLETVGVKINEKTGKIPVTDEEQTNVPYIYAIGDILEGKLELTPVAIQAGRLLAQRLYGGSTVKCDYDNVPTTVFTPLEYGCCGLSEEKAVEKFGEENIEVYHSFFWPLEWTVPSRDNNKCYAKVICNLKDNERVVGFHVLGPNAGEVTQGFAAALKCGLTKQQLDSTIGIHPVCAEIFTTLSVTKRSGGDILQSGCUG
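Rat TrxR1, dispensed at 90 nM, was prereduced with 400 uM NADPH (final) for 5 min at ~22 deg C, then incubated with compound 15 min before 400 uM selenite. A first-read NADPH fluorescence drop versus no-compound background flagged substrates.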
GLS inhibitor = glutaminase GLS (human) inhibition; O94925; hit rate 0.21% among 410,000; Potency, µM (doses to about 45.5 µM), usual class: inhibitors; GLS enzymatic activity, qHTS titration; AID 624170
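Enzyme dispensed in phosphate buffer (45 mM, pH 8.2, 0.02% Tween-20), compounds pinned in, then 1 mM L-glutamine solution and the glutamate oxidase–HRP–Amplex Red mix added; fluorescence read immediately and again after 30 min at room temperature.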
TrxR1 inh = rat TrxR1 inhibition | hit rate 1% among 390,000 | O89049 | Potency, µM (top dose mostly 114 µM), actives largely listed as inhibitors | recombinant rTrxR1, NADPH fluorescence consumption, selenite substrate; also: nearly all actives have a fitted effect of over 65% in size
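Rat TrxR1 (90 nM in the dispensed reagent) was pre-reduced with 400 uM NADPH for 5 min at room temperature, then incubated with compound for 15 min. After 400 uM selenite was added, NADPH fluorescence (Ex 340/Em 450 nm) was followed for 8 min.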
VDR inhibitor = blocks the human vitamin D receptor; Potency, µM, most hits filed as inhibitors; P11473; VDR-SRC2-3 peptide fluorescence polarization, 2 h; hit rate 0.93% among 400,000
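Two reagent solutions held at 4 deg C in the dark were dispensed, compounds pinned at 23 nl, and the mixture incubated 2 h at room temperature. Read-out: fluorescence polarization of VDR–SRC2-3 peptide binding.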
A number is an active result; – = inactive; ? = inconclusive; · = not tested or not shown; [ ] = remark or other dose. Calls follow the shape of the dose curve; as a rule, active = well fitted curve in the direction sought with a large enough effect; inconclusive = small, poorly fitted or top-dose-only effect, or another doubt; inactive = no such curve, though single readings can be large; an effect the other way counts as inactive or inconclusive.

SMILES	Sfp PPTase inh	GCN5L2 inh	TrxR1 substrate	GLS inhibitor	TrxR1 inh	VDR inhibitor
CCNC(=S)Nc1cc(OCC)c(NC(=O)c2ccco2)cc1OCC	–	–	–	–	–	–
Cc1ccc(-c2nn(-c3ccccc3)cc2CN(C)C(=O)CCC(=O)O)cc1C	–	–	–	–	–	–
COc1cc(NC(=O)c2ccccc2-c2ccccc2)cc(OC)c1OC	–	–	·	·	·	·
CC(=O)c1c(O)cc(O)cc1O	–	–	–	–	3.5µM	–
COc1ccc(OC)c(-c2cc(C(=O)Nc3ccccc3C(N)=O)c3ccccc3n2)c1	·	·	–	–	–	–
O=C1NC(=Nc2ccc3ccccc3c2)S/C1=C/c1ccco1	70.8µM	?	–	–	–	–
O=C(/C=C/c1ccccc1)N/C(=C/c1ccccc1)C(=O)NCCO	–	–	–	–	–	–
O=C(O)CCn1c(CO)nc2ccccc21	–	–	–	–	–	–
CCCc1ccc(/C=C2\C(=O)c3ccccc3C(O)=C2C(=O)OCC)cc1	2.8µM	?	·	·	·	·
CC1CCN(CCCNC(=O)CCCNC(=O)Cn2cnc3sc4c(c3c2=O)CCCC4)CC1	–	–	–	–	–	–
CN1/C(=C\C(=S)Nc2ccccc2)C(C)(C)c2ccccc21	32µM	–	–	–	?	?
COc1cc(NC(=O)CSc2nccc(C)n2)c(C(=O)O)cc1OC	?	–	–	–	–	–
Cc1ccc(Cl)c2c1=NC(=O)C=2c1[nH]c(=S)[nH]c1O	40µM	–	–	–	?	?
O=C(NCc1ccccc1)C1CCCN(S(=O)(=O)c2ccc(-n3cnnn3)cc2)C1 (stereo not drawn)	–	–	–	–	–	–
CCOc1ccc(NC(=O)c2cccnc2C(=O)O)cc1	56µM	–	–	–	–	–
Nc1ccc(-c2ncc(-c3ccccc3)o2)cc1	–	–	–	–	–	–
CCOc1ccc(NC(=O)c2cccnc2SC)cc1	–	–	–	–	–	–
CCCCCc1cc(=O)oc2c(C(CCN3CCCCC3)c3ccc(OC)cc3)c(OC)cc(OC)c12 (stereo not drawn)	?	–	–	–	–	?
COc1ccc(-c2cc(C(=O)Nc3nc4ccccc4s3)c3ccccc3n2)cc1OC	–	–	–	–	–	–
COC(=O)c1ccccc1NC(=O)c1nc(S(=O)(=O)Cc2cccc(C)c2)ncc1Cl	·	–	–	–	1.4µM	?
COC(=O)c1ccc(NC(=S)NNC(=O)c2ccccc2)cc1	?	–	–	–	–	–
Cc1cc2nc3c(nc2cc1C)C(O)=C3O	79µM	–	–	–	2.5µM	–
O=C(Nc1ccc(S(=O)(=O)N2CCCCC2)cc1)C1CCCCC1	–	–	–	–	–	–
CCCCCc1cc(=O)oc2c(C(CCN3CCCC3)c3ccc(N(C)C)cc3)c(OC)cc(OC)c12 (stereo not drawn)	79.4µM	–	–	–	–	–
CN1OC[C@@H]2CN(C(=O)c3ccco3)[C@H](c3ccc(-c4ccc(C#N)cc4)cc3)C[C@@H]21	·	·	·	–	·	·
SMILES	Sfp PPTase inh	GCN5L2 inh	TrxR1 substrate	GLS inhibitor	TrxR1 inh	VDR inhibitor
O=C(NN1C(=O)C2C3C=CC(O3)C2C1=O)c1cccc(Br)c1 (stereo not drawn)	40µM	–	–	–	–	–
O=C(C#Cc1ccccc1)c1ccco1	?	–	–	–	0.25µM	22µM
S=c1[nH]nc(-c2ccccc2)n1/N=C/C=C/c1ccco1	50µM	–	–	?	–	–
Nc1ccc(/C=C/c2ccc(N)cc2S(=O)(=O)O)c(S(=O)(=O)O)c1	–	13µM	·	11µM	·	–
CC(C)c1ccc(N=c2c([N+](=O)[O-])nn(-c3ccc4c(c3)OCCO4)n2O)cc1	–	–	–	11.2µM	–	–
NC(=S)Nc1cc(Cl)cc(Cl)c1	–	–	–	–	–	–
CN(Cc1ccco1)c1ncnc2ccc(-c3ccccc3C(F)(F)F)cc12	?	–	·	·	·	32µM
C=CCOC(=O)/C(=C/c1ccco1)NC(=O)/C=C/c1ccccc1	–	–[0.501 µM]	–	–	17.8µM	–
COc1ccc(C=O)cc1COc1ccc(Cl)cc1[N+](=O)[O-]	–	–	–	–	–	–
CCOC(=O)c1ccccc1Nc1cn(C(C)=O)c2ccccc12	–	–	–	–	?	–
O=C(N/N=C/c1ccccc1)c1ccco1	–	–	–	–	–	–
CC1CSc2ccccc2NC1=S (stereo not drawn)	–	–	–	–	–	–
CC(=O)Nc1ccc2nc(-c3ccc(Br)o3)[nH]c2c1	–	–	–	–	11µM	–
CCCSC1=N/C(=C\C=C\c2ccco2)C(=O)S1	31.6µM	–	–	–	?	?
CCOc1ccc(NC(=O)Cn2cc(C(C)=O)c3ccccc32)cc1	–	–	–	–	–	–
Cc1ccc(C)c(N(CC(=O)NCCSCc2ccco2)S(C)(=O)=O)c1	20µM	–	–	–	?	–
O=C1CCc2cc(S(=O)(=O)NCc3ccccc3)cc3c2N1CC3	·	–	–	–	–	–
CC(NC(=O)OC(C)(C)C)C(=O)Oc1ccc2ccc(=O)oc2c1 (stereo not drawn)	–	–	–	–	?	–
COc1ccc2nc(-c3ccccn3)[nH]c2c1	–	–	–	–	–	?
OCc1cn(-c2ccccc2)nc1-c1cc2ccccc2o1	56µM	–	–	–	–	–
CC(C)(C)c1cc(NS(=O)(=O)c2ccc3c(c2)OCCO3)on1	–	–	–	–	–	–
Cc1cc(C2=CC(C)(c3cc(C)oc3C)Nc3nc(C(F)(F)F)nn32)c(C)o1 (stereo not drawn)	13µM	–	·	·	·	·
Cc1ccc([N+](=O)[O-])cc1NC(=O)c1ccc(CSc2ccccc2)cc1	31.6µM	–	–	–	–	–
Cc1oc(-c2cccs2)nc1CS(=O)CC(=O)NCCCOC(C)C (stereo not drawn)	–	–	–	–	13µM	–
CC(C)c1ccc(CNc2ccc(N3CCOCC3)cc2)cc1	44.7µM	–	–	–	–	–
O=C1NC(=O)/C(=C/c2ccccc2Oc2ccc(Cl)cc2)S1	–	–	–	–	–	–
c1ccc(CN2CCN(C(c3ccccc3)c3ccccc3)CC2)cc1	–	–	–	–	–	–
S=c1[nH]nc2sc3ccccc3n12	·	·	–	–	–	–
COc1cccc2sc(N)nc12	·	–	–	–	–	–

Screening results deposited in PubChem BioAssay by National Center for Advancing Translational Sciences (NCATS).
